From PubChem BioAssay (NCI)
The panel holds about 83,000 compounds, 20% with a hit somewhere; the sample as a whole holds those more often.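 Growth was measured after 48 h exposure to one concentration of compound in 96-well plates. Values under 10 count as active.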 Unmarked numbers belong to inactive results. Calls of active or inactive are those of the source.

Experiments:
Test in all cases: NCI-60 one-dose screen, 48 h (100 = growth as untreated, 0 = no growth, -100 = all killed)
Conditions in all cases: 10 µM unless noted
[1] = test system: EKVX NSCLC
[2] = test system: SN12C renal
[3] = test system: UO-31 renal
[4] = test system: ACHN renal
[5] = test system: CAKI-1 renal
[6] = test system: A498 renal
[7] = test system: CCRF-CEM leukemia
[8] = test system: MOLT-4 leukemia
[9] = test system: SR leukemia
[10] = test system: RPMI-8226 leukemia
[11] = test system: OVCAR-8 ovarian
[12] = test system: OVCAR-5 ovarian
[13] = test system: OVCAR-4 ovarian
[14] = test system: SK-OV-3 ovarian
[15] = test system: IGROV1 ovarian
[16] = test system: OVCAR-3 ovarian
[17] = test system: HS 578T breast
[18] = test system: NCI/ADR-RES ovarian
[19] = test system: T-47D breast

| Compound | growth [1] | growth [2] | growth [3] | growth [4] | growth [5] | growth [6] | growth [7] | growth [8] | growth [9] | growth [10] | growth [11] | growth [12] | growth [13] | growth [14] | growth [15] | growth [16] | growth [17] | growth [18] | growth [19] |
| --- | --- | --- | --- | --- | --- | --- | --- | --- | --- | --- | --- | --- | --- | --- | --- | --- | --- | --- | --- |
| Cc1nc(-c2cc3ccccc3oc2=O)ccc1C(=O)/C=C/c1ccccn1 | 84.3% | 47.5% | 58% | 58.7% | 60.6% | 89.2% | 6.22% (active) | 27.1% | -12.6% (active) | -36.3% (active) | 69.3% | 60.7% | 85.2% | 116% | 7% (active) | 46.9% | 80.3% | 77.4% | 52.1% |
| N#Cc1nc(-c2ccccc2)oc1N1CCC(CO)C1 (centres undefined) | 77.4% | 97.1% | 88.7% | 105% | 90.2% | 76.4% | 105% | 108% | 110% | 103% | 103% | 93.2% | 99% | 121% | 93.1% | 104% | 96.1% | 106% | 83% |
| O=C(CCN1C(=O)/C(=C/c2ccccc2F)SC1=S)N1CCOCC1 | 86.8% | 73.9% | 67.6% | 62.2% | 84.7% |  | 53.3% | 89.9% | 46.7% | 59.7% | 99.6% | 94.2% | 99.1% |  | 61.9% | 99.8% | 101% | 99.8% | 59.3% |
| [Cl][Ru].c1ccc(-c2cccc(-c3ccccn3)n2)nc1.c1ccc(-c2ccnc3c2ccc2c(-c4ccccc4)ccnc23)cc1 | 62.7% | 20.1% | 79.6% | 96.7% | 80.3% |  | 38% | 41.4% | 11% | -10.5% (active) | 68.2% | 68.1% | 47.3% | 46.8% | 21.4% | 13.8% | 13.4% | 71.5% | 14.2% |
| COc1ccc(NC2=CC(=O)C(C)=C(C)C2=O)cc1 | 78.8% | 86.4% | 81.2% | 96.1% | 93.5% |  | 70.1% | 75.6% | 82.3% | 73.3% | 79.1% | 109% | 43.8% |  | 89.3% | 9.94% (active) | 110% |  | 67.5% |
| COc1ccc(-c2nn3c(-c4ccccc4F)nnc3s2)cc1 | 70% | 58.2% | 65% | 78.1% | 50.7% | 16.4% | 58.5% | 35.1% | 15.4% |  | 68.3% | 81.2% | 82% | 84% | 57.3% | 49.6% | 74.2% | 21.3% | 46% |
| C[C@@H](Nc1c(C#N)cnc2ccc(-c3cnc(N)nc3)cc12)c1ccccc1 | 4.11% (active) | 11.8% | 4.65% (active) | 6.57% (active) | 1.83% (active) |  | 14% | 0.24% (active) | 7.92% (active) | -26.9% (active) | 17.1% | 20.9% | 4.34% (active) | -2.04% (active) | -32.6% (active) |  | -13.6% (active) | 22.5% | 3.05% (active) |
| COc1ccc(-c2csc(N/N=C/c3c(-c4ccc(S(C)(=O)=O)cc4)nc4ccccn34)n2)cc1 | 106% | 105% | 87% | 102% | 93.4% | 85.9% | 94.2% | 92.4% | 94.5% |  | 103% | 108% | 105% |  | 115% | 124% | 118% | 110% | 87.8% |
| COc1cc(/C=C/C(=O)c2ccc(C)cc2)ccc1Oc1nc(NCCO)nc(N2CCOCC2)n1 | 67.8% | 74% | 51.5% | 55.7% | 50.4% |  | 3.44% (active) | 0.537% (active) | -3.65% (active) | -18.3% (active) | 76.1% | 83.6% | 80.6% | 95.9% | 53.9% |  | 79.9% | 54.1% | 92.4% |
| CCOC(=O)c1c(Nc2ccccc2)nn2c(-c3ccco3)c(C#N)cnc12 | 75.7% | 92.9% | 71% | 56.5% | 90.1% | 45.1% | 82.4% | 92.2% |  |  | 82.1% | 109% | 86.6% |  | 100% | 131% | 72% | 80% | 87.8% |
| COc1cccc(COc2ccc(/C=C3/C(=O)Nc4cc(Cl)ccc43)cc2)c1 | 87.6% | 91.1% | 75.4% | 96.9% | 90.6% | 93% | 82.6% | -25.9% (active) |  | 78% | 90.8% | 96.1% | 96.6% | 100% | 87.6% |  | 91% | 90.3% | 80.6% |
| Clc1ccc2c(OCCCN3CCOCC3)c3oc4ccccc4c3nc2c1 | 34.6% | 30.4% | 22.2% | 15.3% | 19.7% | 13.6% |  | 11.7% | 11.9% | 29% | 31.2% | 35.1% | 59% | 71.8% | 19.7% | 69.5% | 38.4% | 36.3% | 40.8% |
| COc1cccc(N2CCN(c3ncnc4c3[nH]c3ccc(F)cc34)C[C@@H]2C)c1 | -0.593% (active) | -28.2% (active) | -98.8% (active) | -12.9% (active) | -28.6% (active) |  | -16.1% (active) | -42% (active) | -22.8% (active) | -34.7% (active) | -96.7% (active) | 0.0989% (active) | -56.5% (active) | -3.28% (active) | -30.2% (active) | -7.65% (active) | -18.7% (active) | 7.77% (active) | -52.6% (active) |
| N#Cc1nc(-c2ccccc2)oc1S(N)(=O)=O | 97.5% | 49.6% | 72.3% | 73% | 63.1% |  | 14.6% | 41.4% | 3.32% (active) | 46.2% | 79.1% | 74.1% | 84.2% | 135% | 49.2% | 77.4% | 95% | 82.7% | 64.1% |
| O=C1Nc2ccc(Cl)cc2/C1=C/c1ccc(OCC(=O)c2ccc(Br)cc2)cc1 | 81.6% | 93.5% | 73.4% | 88.4% | 76.1% |  | 102% | 95.6% | 103% | 101% | 96% | 93.2% | 91.7% | 79.9% | 63% | 90.3% | 89.3% | 93.3% | 84.2% |
| CCOC(=O)c1c(Nc2ccccc2)nn2c(N)c(C#N)c(-c3ccc(F)cc3)nc12 | 83.1% | 95.9% | 78.9% | 81.6% | 91.2% |  | 68% | 46% | 65% | 70.4% | 97.4% | 108% | 87% | 93.2% | 93.1% | 110% | 79.6% | 97.4% | 64.6% |
| COc1ccc(/C=N/NC(=O)c2[nH]c3ccc(Br)cc3c2-c2ccccc2)o1 | 37.8% | 43.3% | 46.1% | 28.1% | 26.3% |  | 15.4% | 17% | 17.7% | 12.5% | -12.2% (active) | 39.9% | 68% | 38.1% | 19.7% | 16.6% | 11.5% | 19.9% | 78.4% |
